G9a inh – inhibitors of human histone lysine methyltransferase G9a; Potency, µM (titrated, usually from 102 µM), inactives show at the top dose activity, negative = inhibition, most hits filed as inhibitors; G9a H3K9 monomethylation, AlphaScreen, 2 h; 8.8% of 350,000 active; further: potency means the concentration at half of the fitted maximal effect; on the % scale 0 is the no-effect control and ±100 the full control effect; nearly all actives have a fitted effect of over 75% in size
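Step 1: enzyme (final 20 nM) with compound, 15 min RT. Step 2: substrate peptide 500 nM and SAM 20 uM, 2 h RT. Step 3: anti-H3K9me1 antibody and AlphaScreen beads, 10 min, then plate read.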
PI5P4K alpha inh – inhibitors of human PI5P4K alpha; P48426; PI5P4Kalpha enzyme, ADP-Glo luminescence, 60 min; active compounds read low; max response, %; 1.2% of 330,000 active; AID 652105; active means max response of -50% or lower; inconclusive means between -30% and -50%; inactive means -30% or higher; further: value at the top dose of about 77 µM; on the % scale 0 is the no-effect control and ±100 the full control effect
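Single end-point luminescence (ADP-Glo) quantified ADP from PI5P4Kalpha turnover; ATP 5 microM final, 1 h at RT, 0.1% CHAPS and 0.28 mM EGTA in HEPES pH 7.4.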
JMJD2A Tudor inh – inhibitors of human JMJD2A Tudor domain; Potency, µM (series often up to 114 µM), inactives show at the top dose activity change, negative = inhibition, actives largely listed as inhibitors; AID 504339; O75164; 4.4% of 390,000 active; AlphaScreen JMJD2A-Tudor / H3K4me3 peptide binding; further: potency means the concentration at half of the fitted maximal effect; on the % scale 0 is the no-effect control and ±100 the full control effect; nearly all actives have a fitted effect of over 50% in size
Target sequence (O75164 whole entry, looked up, the tested form may be a part): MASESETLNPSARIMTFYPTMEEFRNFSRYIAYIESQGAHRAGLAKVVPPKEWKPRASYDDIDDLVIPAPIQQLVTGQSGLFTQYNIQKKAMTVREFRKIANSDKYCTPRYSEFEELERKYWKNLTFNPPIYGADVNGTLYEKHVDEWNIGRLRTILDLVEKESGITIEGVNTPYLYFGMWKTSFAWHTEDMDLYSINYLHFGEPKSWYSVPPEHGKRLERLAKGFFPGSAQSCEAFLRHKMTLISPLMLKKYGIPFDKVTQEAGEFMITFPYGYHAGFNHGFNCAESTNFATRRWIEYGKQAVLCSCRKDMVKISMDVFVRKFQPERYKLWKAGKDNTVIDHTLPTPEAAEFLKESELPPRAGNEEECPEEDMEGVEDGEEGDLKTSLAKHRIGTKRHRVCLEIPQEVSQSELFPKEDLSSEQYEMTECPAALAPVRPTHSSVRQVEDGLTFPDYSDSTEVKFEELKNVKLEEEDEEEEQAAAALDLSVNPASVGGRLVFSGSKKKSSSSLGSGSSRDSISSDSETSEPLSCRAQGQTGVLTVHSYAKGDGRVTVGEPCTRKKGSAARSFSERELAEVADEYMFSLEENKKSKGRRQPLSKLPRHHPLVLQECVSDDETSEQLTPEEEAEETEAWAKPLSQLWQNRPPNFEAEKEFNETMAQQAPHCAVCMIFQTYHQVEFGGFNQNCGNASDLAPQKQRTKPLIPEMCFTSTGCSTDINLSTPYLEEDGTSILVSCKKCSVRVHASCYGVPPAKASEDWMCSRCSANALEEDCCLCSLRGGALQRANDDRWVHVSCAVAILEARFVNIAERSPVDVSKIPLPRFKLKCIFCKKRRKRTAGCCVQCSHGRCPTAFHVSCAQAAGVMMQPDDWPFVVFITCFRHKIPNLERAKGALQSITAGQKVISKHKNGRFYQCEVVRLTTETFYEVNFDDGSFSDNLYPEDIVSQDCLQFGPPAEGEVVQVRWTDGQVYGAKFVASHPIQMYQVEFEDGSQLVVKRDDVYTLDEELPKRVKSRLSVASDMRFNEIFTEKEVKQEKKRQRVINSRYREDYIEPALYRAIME
HP1b chromo inh – HP1-beta chromodomain-methylated histone interaction inhibition | AlphaScreen HP1-beta / biotin-H3K9me3 peptide binding | Potency, µM (doses to about 114 µM), for inactives: at the highest dose activity change, negative = inhibition, hits mostly inhibitors | 0.56% of 390,000 active | P83916; further: potency means the concentration at half of the fitted maximal effect; nearly all actives have a fitted effect of over 70% in size
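Compound inhibition of the preformed complex between 50 nM HP1-beta and 50 nM biotinylated H3K9me3 peptide was read by AlphaScreen. Buffer was PBS pH 7.4 with 0.01% Tween-20. Incubations ran 30 min at room temperature, with 10 ug/mL donor/acceptor beads.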
L3MBTL1 inh – blocks human L3MBTL1. AID 485360. AlphaScreen L3MBTL1–H3K9me1 peptide binding. 0.66% of 230,000 active. Potency, µM (top dose mostly 57.1 µM), without a hit: top-dose activity, negative = inhibition, usual class: inhibitors. Q9Y468; further: potency means the concentration at half of the fitted maximal effect; on the % scale 0 is the no-effect control and ±100 the full control effect; nearly all actives have a fitted effect of over 60% in size
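Displacement of a biotinylated histone H3(1-15) peptide monomethylated at Lys9 (75 nM) from L3MBTL1 (50 nM) was measured by AlphaScreen after a 30 min room-temperature compound incubation; cefsulodin titration served as intraplate control.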
BAZ2B inh – blocks human BAZ2B | Potency, µM (series often up to 114 µM), for the others: at the top dose activity change, negative = inhibition, actives largely listed as inhibitors | AID 504333 | AlphaScreen BAZ2B-H3K14Ac peptide displacement | 4.4% of 360,000 active; further: potency means the concentration at half of the fitted maximal effect; on the % scale 0 is the no-effect control and ±100 the full control effect; nearly all actives have a fitted effect of over 60% in size
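Complex of BAZ2B and biotin-H3K14Ac (50 nM apiece) forms over 30 min at RT, then faces library compounds up to 110 uM for another 30 min; AlphaScreen beads added, 20 min dark incubation, luminescence read.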
* = called active by the depositor; ? = inconclusive; · = not tested or not shown; [ ] = another dose, or the depositor's remark. Only some compounds are listed: those with a hit (about 11% of all), similar ones and a draw of the others. Unless noted, the call rests on the fitted dose curve; in most records, active means well fitted inhibition curve with a large enough effect; inconclusive means small, poorly fitted or top-dose-only effect; inactive means no such curve, though single readings can be large or run the other way.

SMILES | G9a inh | PI5P4K alpha inh | JMJD2A Tudor inh | HP1b chromo inh | L3MBTL1 inh | BAZ2B inh
COc1cccc(C(=O)NCc2n[nH]c(=S)n2-c2cccc(C)c2)c1 | ? | · | 17.8µM* | 28.7% | 6.1% | -20.5%
CCCCCc1nn2cc(-c3ccccc3)nc2s1 | 5.9%[59 µM] | · | -8.5% | 20.8% | · | 8.2%
O=[N+]([O-])c1ccc(-c2csc(Nc3ccccc3)[n+]2Cc2ccccc2)cc1 | ? | 5.0 | 17.8µM* | 15.8µM* | -16.9% | 39.8µM*
O=C1CCC/C(=N/Nc2ccc(Cl)cc2)C1 | 4.47µM* | -17.5 | 44.7µM* | ? | -22.2% | 44.7µM*
COc1cccc(CN2CCN(C(=O)c3ccco3)CC2)c1 | 20µM* | 1.0 | 28.2µM* | ? | -1.3% | 28.2µM*
COc1ccc(C(CNC(=O)C(CCSC)NC(=O)c2ccccc2Cl)N2CCOCC2)cc1 (stereo not given) | 1.8% | 6.2 | -6.2% | 33.4% | 4.7% | -5.8%
O=C(Nc1nc2c(s1)CCCC2)Oc1ccccc1 | -10.4%[59 µM] | -6.2 | -4.5% | 13.3% | · | -34.0%
CCCCOc1ccc(C(=O)NC(=S)Nc2ccc(CN3CCOCC3)cc2)cc1 | -5.3% | 2.4 | -13.8% | 15.1% | 8.8% | 5.0%
COc1ccc(CNC(=O)c2oc3c(c2C)-c2nn(Cc4ccccc4Cl)cc2CC3)cc1 | -14.5%[59 µM] | · | -13.8% | 18.1% | · | ?
CSC(=Nc1ccc(Cl)cc1)N[n+]1ccccc1 | 2µM* | 7.1 | -11.5% | -2.6% | 0.8% | -28.9%
O=C(N/N=C/c1ccc(-c2ccccc2[N+](=O)[O-])o1)[C@H]1C[C@@H]1c1ccccc1 | 8.91µM* | 5.2 | ? | -35.4% | ? | ?
COc1cc(/C=N/NC(=O)Cc2ccc(Br)cc2)cc(OC)c1O | 50.1µM* | -5.4 | -1.9% | 2.1% | 2.7% | 2.9%
CN(C)c1ccc(NC(=O)CN2C(=O)c3ccccc3Sc3ccc(C(=O)N4CCCC4)cc32)cc1 | 4.47µM* | · | ? | -16.2% | · | ?
O=C(Nc1cccc(C(F)(F)F)c1)C1CCN(S(=O)(=O)c2cccc3nsnc23)CC1 | -19.4%[59 µM] | · | -30.0% | 35.7% | · | ·
CC(=NNS(=O)(=O)c1cccc([N+](=O)[O-])c1)c1ccc(-n2ccnc2)cc1 | · | -13.0 | -24.3% | 0.2% | 5.1% | ·
Cc1cccc(C)c1NC(=S)Nc1c(C)n(C)n(-c2ccccc2)c1=O | 0.794µM* | 4.0 | -18.9% | 33.6% | -1.0% | -7.4%
COC(=O)CCCC1=CC2=CC(=O)C(C)(OC(=O)c3cccs3)C(=O)C2=CN1c1ccccc1 (stereo not given) | · | -13.9 | -26.9% | -5.9% | · | ·
Cc1ccc(C)c(CSC2=NC(C)(C)Nc3ccccc32)c1 | 73.7%[59 µM] | · | 122.0% | 238.5% | · | 101.3%[57.1 µM]
COc1cccc(CNC(=O)CSc2n[nH]c(-c3ccccc3Cl)n2)c1OC | -1.8%[59 µM] | · | -2.3% | 14.9%[57 µM] | · | 6.8%
COc1cc(O)c(NC(C)=O)c2nonc12 | 22.4µM* | · | -35.5% | 20.9% | -3.0% | 6.9%
COc1ccc(NS(=O)(=O)c2ccc3c(c2)CCN3C(=O)CCC(=O)O)cc1Cl | -0.2%[59 µM] | · | -5.1% | 24.2% | · | -14.1%
COC(=O)c1ccc(CN2CCN(Cc3ccc(C(=O)OC)o3)CC2)o1 | 11.2µM* | -3.6 | 5.2% | 19.1% | -4.6% | ·
COc1ccc(N=Cc2c(O)c3ccccc3n2C(C)=O)cc1 | 25.1µM* | 2.9 | 10.2% | 71.3% | 16.4% | -16.8%
COc1cc(OC)cc(N(C(=O)c2ccco2)C(C(=O)NC2CCCC2)c2ccc(N(C)C)cc2)c1 (stereo not given) | 22.4µM* | 28.6 | ? | -19.6% | -19.5% | ?
CN(C)CCNc1oc(-c2ccc(COc3ccc(Cl)cc3)o2)nc1C#N | ? | · | 39.8µM* | -13.0% | · | ?
SMILES | G9a inh | PI5P4K alpha inh | JMJD2A Tudor inh | HP1b chromo inh | L3MBTL1 inh | BAZ2B inh
NCCCN(Cc1ccc(Cl)cc1)c1ccc(Br)cn1 | · | · | -15.0% | 19.9% | · | ·
Cc1ccc(S(=O)(=O)c2nc(-c3ccccc3F)oc2NCc2ccccc2)cc1 | ? | · | -17.0% | 5.1% | · | ?
CCSc1nnc(NC(=O)CSc2nnc(Cc3cccn3C)n2CCc2ccccc2)s1 | 3.3%[12.7 µM] | · | -16.0% | 28.8% | -8.9% | ?
CCn1c(C(=O)N2CCC(C(=O)NCc3ccc4c(c3)OCO4)CC2)cc2sccc21 | 44.7µM* | -13.2 | ? | 12.6% | -4.3% | -35.6%
CC(=O)N1CCCC1c1nc2ccccc2n1Cc1ccccc1C (stereo not given) | ? | · | -30.1% | 19.8% | · | -26.9%
CCOc1ccc2nc(N3C(=O)C(O)=C(C(=O)c4ccco4)C3c3ccco3)sc2c1 (stereo not given) | ? | ? | 39.8µM* | -16.7% | ? | 50.1µM*
COc1ccc(N2CC(NC(=O)c3ccc(S(=O)(=O)N4CCOCC4)cc3)CC2=O)cc1 (stereo not given) | 23.3%[59 µM] | · | -9.7% | 19.6% | · | 1.1%
CCCC(=Nc1ccccc1OC)C1=C(O)CC(c2ccccc2)CC1=O (stereo not given) | ? | 3.4 | -6.3% | 22.4% | 1.4% | -37.7%
COc1ccc(C(CNC(=O)C(CCSC)NC(=O)c2ccccc2OC)N2CCCCC2)cc1 (stereo not given) | 31.6µM* | -13.6 | -21.9% | 4.9% | · | -26.2%
NCc1oc(-c2ccccc2)cc1C(=O)O | 50.1µM* | 2.7 | -20.4% | 6.9% | · | -1.6%
O=C(COC(=O)C1C2CC3OC(=O)C1C3C2)Nc1ccc(F)cc1 (stereo not given) | -5.8% | -1.4 | -7.5% | 53.0% | · | -14.6%
CC(=O)Nc1ccc2c(c1)ncn2C | -0.1%[59 µM] | 8.2 | -14.5%[57.1 µM] | 59.9% | 3.2% | -1.3%
NS(=O)(=O)c1ccc(N=Nc2ccc(O)c3ncccc23)cc1 | 50.1µM* | -79.4* | 20µM* | ? | · | 3.55µM*
O=C(COc1ccc([N+](=O)[O-])cc1)NCc1cccnc1 | 24.7% | -5.6 | -9.9% | 26.9% | 8.5% | 0.4%
CC(C)c1ccc(S(=O)(=O)N2CCN(Cc3cccc(F)c3)CC2)cc1 | ? | · | 4.7% | 92.9% | · | 16.4%
OCCNCCCCOc1ccc(OCc2ccccc2)cc1 | 18.3%[59 µM] | 17.5 | -33.8% | -0.5% | -12.7% | -9.4%
O=C(Nc1ccc(N2CCOCC2)c(Cl)c1)c1ncn[nH]1 | -10.7%[59 µM] | -8.0 | 56.2µM* | 28.2% | ? | 17.8µM*
COc1ccc(CCN2CC(C#N)=C3c4cc(OC)c(OC)cc4CCN3C2)cc1OC | ? | 1.2 | ? | 6.0% | -6.8% | ?
C/C(CCC(C)C)=N\NS(=O)(=O)c1ccc(C)c([N+](=O)[O-])c1 | 12.6µM* | 4.2 | -19.9% | 3.7% | 2.3% | -24.0%
CCOc1ccc(C(c2c(O)nc(SC)n(C)c2=O)c2c(O)nc(SC)n(C)c2=O)cc1 | 11.2µM* | -12.2 | -16.2% | 45.4% | 12.5% | -5.5%
